Assay results published in PubChem BioAssay.

assay: inhibitors of the yeast RAM network, pilot screen, dse1pr::URA3 reporter, 5-FOA selection (AID 869);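 note: 0% = DMSO wells with no growth and 100% = 10 µM 1-NA-PP1 with full growth; RAM network block rescues cells from 5-FOA so hits raise OD615 growth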; settings: S. cerevisiae dse1pr::URA3 5-FOA growth, OD615, 2 d; at 10 µM; hits give high values; strain carries analog-sensitive mutant Cbk1 kinase;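 active = inhibition over a set limit, the all-compound mean plus 3 SD, in both replicate runs; inconclusive = over that limit in just one replicate run; inactive = at or under that limit in both runs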

inhibition, inactive:
CCOC(=O)c1cc(NC(=O)SCC(=O)O)c(C)nc1C 0.56%
Clc1c(CSc2nc3ccccc3o2)nc2sccn12 -0.115%
O=C(CCn1[nH]c(=O)c2ccccc2c1=O)NCCO 0.26%
CC12CCC(C(=O)N3CCN(C(=O)C45CCC(C)(C(=O)O4)C5(C)C)CC3)(OC1=O)C2(C)C 1.42%
COc1cccc(C2C(C(=O)c3cccs3)=C(O)C(=O)N2CCCn2ccnc2)c1OC (stereo not given) 0.145%
Cc1ccc(S(=O)(=O)N(CC(=O)N2CCC(C(N)=O)CC2)Cc2ccc(F)cc2)cc1 -0.07%
COc1ccc(N2CCN(C(=O)CSc3ccccc3)CC2)cc1 1.16%
COc1ccccc1N1CCN(C(=O)C2CCN(S(=O)(=O)c3ccc(F)cc3)CC2)CC1 1.03%
COCCN1C=C(C(=O)OC)C(c2cc3c(cc2Br)OCO3)C(C(=O)OC)=C1 0.41%
CC1=C(C(N)=O)C(c2ccccn2)n2nc(SCc3ccccc3)nc2N1 (stereo not given) 0.46%
O=C(/C=C/N1CCOCC1)c1ccc(-c2ccccc2)cc1 -0.475%
CCOc1ccc(NS(=O)(=O)c2cc(Cl)ccc2OC)cc1 0.335%
COc1ccc(NC(=O)CC2CCCCC2)cc1OC 2.6%
Cc1oc(-c2cccc(Cl)c2)nc1CN1CCC(C(=O)N2CCN(c3ccccc3F)CC2)CC1 1.05%
O=C(Nc1ccc2c(c1)OCCO2)C1CCN(C(=O)c2ccc(F)cc2)CC1 0.685%
